The list is not random: actives were taken first. Their share in the collection is about 19%.
HepG2 viability: kills HepG2 cells in TGF-b inhibitor counter-screen | actives 0.76% (n = 410,000) | HepG2 CAGA-GFP viability, ATP luminescence, 18 h | AID 588856 | Potency, µM (series often up to 46.1 µM), without a hit: top-dose activity change, negative = cytotoxicity, actives largely listed as cytotoxic; further: potency means the concentration at half of the fitted maximal effect
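CellTiter-Glo luminescence gave cytotoxicity after 18 hours at 37 degrees C. The cells were HepG2 CAGA-GFP in 1% FBS DMEM, stimulated with 500 pg/mL TGF-beta after compound addition. %Activity was normalised to no-cell wells (complete cell-killing) and DMSO (no toxicity), and curves were fitted and classified.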
ASM inhibitor: human S-ASM enzyme inhibition. placental ASM, HMU-PC fluorogenic substrate, 60 min. Potency, µM (series often up to 57.5 µM), inactives show at the top dose activity change, negative = inhibition, actives largely listed as inhibitors. actives 0.006% (n = 340,000). AID 504937. P17405; further: potency means the concentration at half of the fitted maximal effect
Target sequence (P17405 47-631 limits assumed): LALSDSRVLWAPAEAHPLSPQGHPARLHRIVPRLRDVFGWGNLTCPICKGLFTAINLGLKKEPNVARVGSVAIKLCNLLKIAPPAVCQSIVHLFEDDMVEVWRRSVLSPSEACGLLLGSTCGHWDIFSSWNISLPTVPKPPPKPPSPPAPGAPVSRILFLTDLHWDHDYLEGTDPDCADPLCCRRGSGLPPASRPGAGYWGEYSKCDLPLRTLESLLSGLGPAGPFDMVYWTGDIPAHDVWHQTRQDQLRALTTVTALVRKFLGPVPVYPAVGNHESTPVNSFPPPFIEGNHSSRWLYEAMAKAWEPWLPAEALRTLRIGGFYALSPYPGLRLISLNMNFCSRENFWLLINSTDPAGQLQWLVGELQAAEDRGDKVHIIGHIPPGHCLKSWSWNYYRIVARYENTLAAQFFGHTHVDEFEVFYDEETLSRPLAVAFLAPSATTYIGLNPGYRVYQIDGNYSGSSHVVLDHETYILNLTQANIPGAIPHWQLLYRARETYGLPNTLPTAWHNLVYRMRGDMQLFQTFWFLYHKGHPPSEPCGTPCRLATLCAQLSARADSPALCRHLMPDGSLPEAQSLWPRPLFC
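Fluorescence read-out (Ex 386 nm, Em 447 nm) after stopping the reaction at pH 10. Enzyme: ASM from human placenta; substrate HMU-PC0, 9 uM final; 60 min, 37 °C. Compound preincubation 10 min, ambient temperature.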
TGFb SMAD3 inh: TGF-b pathway inhibition; HepG2 CAGA-GFP TGF-b/SMAD3 reporter, GFP fluorescence, 18 h; TGF-beta stimulated, 500 pg/mL final; Potency, µM (doses to about 46.1 µM), inactives show top-dose activity, negative = inhibition, actives largely listed as inhibitors; actives 1.2% (n = 410,000); further: potency means the concentration at half of the fitted maximal effect; on the % scale 0 is the no-effect control and ±100 the full control effect; nearly all actives have a fitted effect of over 65% in size
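TGF-beta reporter screen: HEPG2 CAGA-GFP, 1% FBS, 500 pg/mL TGF-beta final, 18 h; per-cell GFP summed per well; curves fitted and categorized by class.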
TDP1 cell CPT: DT40-hTDP1 cell growth loss with CPT; chicken DT40 Tdp1-/-;hTDP1 cells + 20 nM CPT, ATP luminescence, 48 h; Potency, µM (series often up to 46.2 µM), inactives show top-dose activity change, negative = growth inhibition, usual class: inhibitors; actives 12% (n = 420,000); further: potency means the concentration at half of the fitted maximal effect; on the % scale 0 is the no-effect control and ±100 the full control effect; nearly all actives have a fitted effect of over 55% in size
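Chicken DT40 Tdp1-/- cells stably complemented with human TDP1 were seeded at 400 cells/well in medium containing 20 nM camptothecin, exposed to pin-transferred compounds, and grown at 37 °C for at least 48 hr. Viability was read as ATP luminescence.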
DT40 TDP1 no CPT: qHTS for Inhibitors of human tyrosyl-DNA phosphodiesterase 1 (TDP1): qHTS in cells in absence of CPT; DT40 Tdp1-/- hTDP1 cells, no CPT, ATP luminescence, 48 h; Potency, µM (highest dose often 46.2 µM), inactives show at the top dose activity change, negative = growth inhibition, actives largely listed as inhibitors; actives 15% (n = 420,000); AID 686978, 2013; further: potency means the concentration at half of the fitted maximal effect; on the % scale 0 is the no-effect control and ±100 the full control effect; nearly all actives have a fitted effect of over 55% in size
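Growth of hTDP1-complemented DT40 Tdp1-knockout cells is measured by ATP luminescence after at least 48 hr compound exposure at 37 °C, with DMSO substituting for the 20 nM CPT used in the parallel screen.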
IL1B secr inh: inhibitors of inflammasome signaling (IL-1 beta secretion); THP-1 LPS/ATP IL-1B secretion, AlphaLISA, 16 h; active compounds read low; activity change, % at 57.5 µM; actives 4.7% (n = 360,000); AID 743279; in the data active means activity change below about -50%; inconclusive means mostly about -30% to -49%; further: on the % scale 0 is the no-effect control and ±100 the full control effect
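THP-1 cells pretreated 1 hr with compounds (up to 57.5 uM final), then stimulated with LPS (250 ng/mL final) plus ATP (1.25 mM final); secreted IL-1B measured by AlphaLISA after 16 hr, decreased signal indicating inhibition.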
Numbers without * were called inactive; i = inactive; ? = inconclusive; / = no result given; [ ] = dose if it differs, or a comment. Unless noted, the call rests on the fitted dose curve; in most records, active means well fitted curve in the direction sought with a large enough effect; inconclusive means small, poorly fitted or top-dose-only effect, or another doubt; inactive means no such curve, though single readings can be large; an effect the other way counts as inactive or inconclusive.

SMILES | HepG2 viability | ASM inhibitor | TGFb SMAD3 inh | TDP1 cell CPT | DT40 TDP1 no CPT | IL1B secr inh
CCCS(=O)(=O)NC(=O)C1(C)CCCN(C(=O)c2oc3ccccc3c2C)C1 (stereo not given) | 1.1% | / | 5.5% | -22.2% | -1.6% | 10.8
O=c1[nH]c(=S)[nH]c2nc[nH]c12 | -6.4% | / | 9.4% | 8.0% | -5.6% | /
Cc1cc2c(cc1C)N(Cc1ccc(Cl)cc1)C1=NCCCN12 | -85.3% | -4.0% | ? | 2.59µM* | 5.17µM* | /
COc1cc(NC(=O)C2CC(c3ccc(Cl)cc3)=NO2)cc(OC)c1OC (stereo not given) | -5.7% | -8.6% | -0.8% | -25.7% | ? | -17.1
O=C(C[C@H]1C=C[C@H](NC(=O)c2ccccn2)[C@@H](CO)O1)NCc1cc(F)cc(F)c1 | / | / | / | -24.3% | -10.4% | -6.7
Cn1c(=O)n(C)c2cc(NC(=O)COc3ccc(F)cc3)ccc21 | 1.8% | 0.5% | 1.7% | ? | ? | 39.9
Clc1ccccc1-c1cnc2sc(NCc3ccc4c(c3)OCO4)nn12 | -48.1% | / | -3.8% | ? | 14.6µM* | -5.6
CCOC(=O)Cn1c(=O)c2c(nc3n2CCN3c2ccc(CC)cc2)n(C)c1=O | 0.1% | / | / | -0.6% | -18.9% | /
CCOC(=O)Cn1c(C)[n+](CC(=O)c2ccccc2)c2ccccc21 | -45.7% | 1.7% | -19.2% | -24.3% | -17.4% | 37.7
Nc1ccn(Cc2cccc(F)c2)n1 | 10.2% | 7.5% | 13.8% | -1.1% | -1.6% | 9.8
CC(=O)NCCC(=O)Nc1ncc(S(=O)(=O)c2ccc([N+](=O)[O-])cc2)s1 | -7.3% | 4.6% | -25.0% | -18.7% | -17.3% | 21.7
COc1cccc(CNC(=O)CSC2=Nc3ccccc3N=C(c3ccc(F)cc3)C2)c1 | -23.9% | / | 0.0% | 20.6µM* | ? | /
CC(=O)Nc1ccc(C)cc1 | -1.4% | 0.4% | -9.4% | -4.6% | -6.2% | 9.4
Cc1cc(S(=O)(=O)Nc2ccc(-c3ccc(N4CCCCC4)nn3)cc2)c(C)cc1Cl | -4.2% | / | -29.1% | 13µM* | ? | /
COC1=C2C[C@H](C)C[C@H](OC)[C@@H](O)[C@@H](C)C=C(C)[C@H](OC(N)=O)[C@@H](OC)C=CC=C(C)C(=O)NC(=CC1=O)C2=O | -41.0% | / | ? | 0.0794µM* | 0.0251µM* | /
O=C(CSc1nc2c([nH]c3ccccc32)c(=O)n1-c1ccc(F)cc1)N1CCCc2ccccc21 | -17.8% | / | 11.7% | ? | -14.0% | /
CCCCCCSc1cc(-c2nc3cc(C)ccn3c2NCCCC)ccc1OC | -49.8% | 72.1% | ? | 13µM* | 16.4µM* | -87.2*
Cc1ccc(SCC(=O)N=C2NC(=O)CS2)cc1 | 3.2% | 0.1% | -22.6% | 10.8% | 5.6% | 20.2
CCOc1cccc(-c2c(C(=O)N/N=C/c3sccc3C)nnn2-c2nonc2N)c1 | 4.47µM* | -8.0% | 10µM* | -29.6% | ? | ?
COc1ccc(O)c(/C=N/NC(=O)CCC(=O)Nc2ccc(C)cc2)c1 | -8.0% | 47.9% | -29.0% | ? | 20.6µM* | 67.8

Screening data from PubChem.
